Test results reported in PubChem BioAssay (EPA / NIEHS).
Results filed as inconclusive are left out. The source made the active and inactive calls. Rule for the calls: active = hit-call score of the fitted dose curve at least 0.9, where 1 is the maximum; inconclusive = response in the unintended direction; inactive = score below 0.9.

Biological target: Retinoic acid receptor alpha (Homo sapiens) (UniProt P10276)
Assay: NVS_NR_hRAR_Antagonist: NovaScreen (NVS) Nuclear Receptor Binding Assay for human Retinoic Acid Alpha Receptor Antagonism (RAR) (AID 2283358)
Protocol: NVS_NR_hRAR_Antagonist is a biochemical, single-readout assay that uses extracted gene-proteins in a cell-free assay. Measurements were taken 2 hours after chemical dosing in a 384-well plate.NVS_NR_hRAR_Antagonist is one of one assay component(s) measured or calculated from the NVS_NR_hRAR_Antagonist assay. It is designed to make measurements of fluorescent resonance energy transfer, a form of binding reporter, as detected with fluorescent resonance energy transfer signals by Time-Resolved Fluorescence Resonance Energy Transfer (TR-FRET) technology.Data from the assay component NVS_NR_hRAR_Antagonist was analyzed into 1 assay endpoint. This assay endpoint, NVS_NR_hRAR_Antagonist, was analyzed in the positive analysis fitting direction relative to DMSO as the negative control and baseline of activity. Using a type of binding reporter, loss-of-signal activity can be used to understand changes in the binding as they relate to the gene RARA. Furthermore, this assay endpoint can be referred to as a primary readout, because the performed assay has only produced 1 assay endpoint. To generalize the intended target to other relatable targets, this assay endpoint is annotated to the nuclear receptor intended target family, where the subfamily is non-steroidal.
Binding assays used specific radioligands (tritiated, iodinated) with non-radioactive competitive displacement ligands in agonist or antagonist protocols (as indicated) and various reference compounds and inhibitors to titrate specific binding to receptors and transporters. Most enzyme assays (CYPs, kinases, phosphatases, proteases, HDACs) used recombinant protein and specific substrates (fluorescence mostly, some colorimetric and radioactive) and inhibitors, followed by a biochemical separation of substrate and product. All assays for the biochemical HTS were initially run in duplicate at a single concentration (10 uM for CYP450 assays and 25 uM for all others). […] Each assay was run with positive and negative controls, and concurrent controls on every plate. The follow-up (secondary) screen tested active chemical-pairs in concentration series, as well as a few additional assays not tested in the primary screen, some selected negative inactives, and several cases re-run in the concentration series for confirmatory purposes.

Sequence of Retinoic acid receptor alpha (Homo sapiens) (P10276 whole entry, looked up): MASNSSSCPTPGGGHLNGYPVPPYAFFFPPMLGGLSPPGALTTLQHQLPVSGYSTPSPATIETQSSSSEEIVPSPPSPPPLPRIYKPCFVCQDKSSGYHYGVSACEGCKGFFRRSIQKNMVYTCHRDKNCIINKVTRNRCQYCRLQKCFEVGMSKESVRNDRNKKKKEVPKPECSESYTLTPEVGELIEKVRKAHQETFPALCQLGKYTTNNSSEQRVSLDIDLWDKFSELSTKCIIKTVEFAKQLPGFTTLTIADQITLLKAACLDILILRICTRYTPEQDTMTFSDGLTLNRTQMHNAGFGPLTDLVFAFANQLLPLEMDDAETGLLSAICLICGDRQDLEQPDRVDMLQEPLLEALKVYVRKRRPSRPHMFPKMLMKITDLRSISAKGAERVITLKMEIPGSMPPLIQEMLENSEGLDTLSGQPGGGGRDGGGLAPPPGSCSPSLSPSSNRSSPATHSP

Structure (SMILES) | outcome
OC(c1ccc(Cl)cc1)(c1ccc(Cl)cc1)C(Cl)(Cl)Cl | inactive
CCOc1cc(C(C)(C)C)ccc1C1COC(c2c(F)cccc2F)=N1 (configuration not stated) | inactive
CCCC(=NOCC)C1=C(O)CC(CC(C)SCC)CC1=O (configuration not stated) | inactive
O=C1C2CC=CCC2C(=O)N1SC(Cl)(Cl)Cl (configuration not stated) | inactive
COCc1cnc(C2=NC(C)(C(C)C)C(=O)N2)c(C(=O)O)c1 (configuration not stated) | inactive
CC1(C)C(C=C(Cl)Cl)C1C(=O)OC(C#N)c1cccc(Oc2ccccc2)c1 (configuration not stated) | inactive
CS(=O)(=O)c1cc(C(F)(F)F)ccc1C(=O)c1cnoc1C1CC1 | inactive
CCOP(=O)(OCC)Oc1nc(Cl)c(Cl)cc1Cl | inactive
O=c1n(Cl)c(=O)n(Cl)c(=O)n1Cl | inactive
CCN(CC)c1nc(C)cc(OP(=S)(OC)OC)n1 | inactive
CCCCC(C#N)(Cn1cncn1)c1ccc(Cl)cc1 (configuration not stated) | inactive
CNC(=O)Oc1cccc2ccccc12 | inactive
CN=C=S | inactive
Cc1c(COC(=O)[C@@H]2[C@H](/C=C(\Cl)C(F)(F)F)C2(C)C)cccc1-c1ccccc1 | inactive
CCOC(=O)C(C)OC(=O)c1cc(Oc2ccc(C(F)(F)F)cc2Cl)ccc1[N+](=O)[O-] (configuration not stated) | inactive
Cc1ccc(N=CN(C)C=Nc2ccc(C)cc2C)c(C)c1 | inactive
CC(C)Oc1cccc(NC(=O)c2ccccc2C(F)(F)F)c1 | inactive
